Measured values: the antibiotic and cytotoxicity screens of Wong et al. (2023)
Hit rate of the full screen: of about 39,000 compounds, about 1,500 (3.8%) were called active. Shown is part of a subset that was picked to be rich in actives.

Test system: HSkMC (human skeletal muscle cells)
Assay: cytotoxicity call (relative viability < 0.9)
Settings: 10 µM

| Compound | cytotoxicity call |
| --- | --- |
| COc1ccc(S(=O)(=O)Nc2ccc3c(c2)CC(=O)N([C@@H](C)CO)C[C@H](C)[C@@H](CN(C)S(=O)(=O)c2cn(C)cn2)O3)cc1 | inactive |
| C[C@@H]1CN([C@H](C)CO)C(=O)c2cc(NC(=O)Nc3ccc(C(F)(F)F)cc3)ccc2O[C@@H](C)CCCCO[C@@H]1CN(C)Cc1ccccc1 | active |
| C[C@@H]1CN([C@@H](C)CO)C(=O)c2cccc(NS(C)(=O)=O)c2O[C@@H]1CN(C)S(C)(=O)=O | inactive |
| C/C=C(/C)C(=O)O[C@H]1[C@@H](OC(C)=O)[C@@]2(CO)[C@@H](O)C[C@@]3(C)C(=CC[C@H]4[C@@]5(C)CC[C@@H](O[C@H]6O[C@H](C(=O)O)[C@@H](O[C@H]7O[C@@H](CO)[C@@H](O)[C@@H](O)[C@@H]7O)[C@@H](O)[C@@H]6O[C@H]6O[C@@H](CO)[C@@H](O)[C@@H](O)[C@@H]6O)[C@@](C)(CO)[C@@H]5CC[C@]43C)[C@@H]2CC1(C)C | active |
| C[C@@H]1CN([C@H](C)CO)C(=O)c2cccc(NC(=O)C3CC3)c2O[C@@H]1CN(C)Cc1ccc(-c2ccccc2)cc1 | inactive |
| C[C@H]1O[C@@H]2[C@H](O[C@@H]1C)N(S(C)(=O)=O)CCN2S(C)(=O)=O | inactive |
| CCn1c(Cl)nc2c1c(=O)n(C)c(=O)n2C | inactive |
| C[C@@H]1CCCCO[C@@H](CN(C)S(=O)(=O)c2cccs2)[C@@H](C)CN([C@@H](C)CO)C(=O)c2cc(NC(=O)Nc3cccc4ccccc34)ccc2O1 | inactive |
| COc1ccc(CN(C)C[C@H]2Oc3c(NS(=O)(=O)c4cn(C)cn4)cccc3C(=O)N([C@H](C)CO)C[C@H]2C)cc1 | inactive |
| C[C@@H]1CCCCO[C@H](CN(C)C(=O)c2ccccc2)[C@@H](C)CN([C@@H](C)CO)C(=O)c2cc(NC(=O)Nc3ccc(F)cc3)ccc2O1 | inactive |
| C=CCC[C@H](Cc1ccc(F)cc1)C(=O)O[C@H](CNC(=O)[C@H](CC=C)CC(=O)N(CCO)Cc1ccccc1)c1ccccc1 | inactive |
| C[C@@H]1CN([C@@H](C)CO)S(=O)(=O)c2ccc(Br)cc2O[C@H]1CN(C)S(=O)(=O)c1ccccc1 | inactive |
| COc1ccc(S(=O)(=O)N(C)C[C@H]2OCCCC[C@@H](C)Oc3ccc(NC(=O)c4ccccc4)cc3C(=O)N([C@H](C)CO)C[C@@H]2C)cc1 | inactive |
| CC1=C2C/C=C(\C)[C@H](O[C@H]3O[C@@H](CO)[C@@H](O)[C@@H](O)[C@@H]3O)C/C=C(\C)C[C@@H]2OC1=O | inactive |
| C=CC[C@@H](CC(=O)N[C@H](CO)Cc1ccccc1)C(=O)NC[C@@H](OC(=O)[C@@H](CC=C)Cc1ccc(F)cc1)c1ccccc1 | inactive |
| C[C@@H]1CC[C@@]2(OC1)O[C@H]1C[C@H]3[C@H]4C[C@@H](O)[C@H]5C[C@@H](O[C@@H]6O[C@H](CO)[C@H](O[C@@H]7O[C@H](CO)[C@@H](O)[C@H](O[C@@H]8OC[C@@H](O)[C@H](O)[C@H]8O)[C@H]7O[C@@H]7O[C@H](CO)[C@@H](O[C@@H]8O[C@H](CO)[C@@H](O)[C@H](O)[C@H]8O)[C@H](O)[C@H]7O)[C@H](O)[C@H]6O)[C@H](O)C[C@]5(C)[C@@H]4CC[C@]3(C)[C@H]1[C@@H]2C | active |
| COC(=O)[C@@H](NC(=O)Cn1cc(COc2ccccc2/C=C(C)/C=C/C(=O)NO)nn1)c1ccccc1 | inactive |
| O=C(O)CCSC[C@@H]1O[C@H]2O[C@@H]3[C@@H](O)[C@H](O)[C@H](O[C@@H]4[C@@H](O)[C@H](O)[C@H](O[C@@H]5[C@@H](O)[C@H](O)[C@H](O[C@@H]6[C@@H](O)[C@H](O)[C@H](O[C@@H]7[C@@H](O)[C@H](O)[C@H](O[C@@H]8[C@@H](O)[C@H](O)[C@H](O[C@@H]9[C@@H](O)[C@H](O)[C@H](O[C@@H]1[C@@H](O)[C@@H]2O)O[C@H]9CSCCC(=O)O)O[C@H]8CSCCC(=O)O)O[C@H]7CSCCC(=O)O)O[C@H]6CSCCC(=O)O)O[C@H]5CSCCC(=O)O)O[C@H]4CSCCC(=O)O)O[C@H]3CSCCC(=O)O | inactive |
| C[C@H]1CN([C@@H](C)CO)C(=O)Cc2cc(NC(=O)Nc3cccc4ccccc34)ccc2O[C@@H]1CN(C)C(=O)Nc1ccccc1 | inactive |
| COc1ccc(NC(=O)Nc2ccc3c(c2)C(=O)N([C@@H](C)CO)C[C@@H](C)[C@@H](CN(C)Cc2ccc(C(F)(F)F)cc2)OCCCC[C@@H](C)O3)cc1 | inactive |

| Compound | cytotoxicity call |
| --- | --- |
| CN1C(=O)c2cc(NC(=O)c3ccc(C(F)(F)F)cc3)ccc2OC[C@@H]2O[C@@H](CC(=O)NC3Cc4ccccc4C3)CC[C@@H]21 | inactive |
| C[C@@H]1CN([C@@H](C)CO)C(=O)Cc2cc(NS(=O)(=O)c3ccc(Cl)cc3)ccc2O[C@H]1CN(C)C(=O)Nc1ccc(C(F)(F)F)cc1 | inactive |
| CC1=C(/C=C/C(C)=C/C=C/C(C)=C\C(=O)O)C(C)(C)CCC1 | inactive |
| O=C(C[C@@H]1C[C@H]2c3cc(NS(=O)(=O)c4ccc(F)cc4)ccc3O[C@H]2[C@H](CO)O1)NCc1ccccn1 | inactive |
| Cc1ccc(S(=O)(=O)Nc2cccc3c2O[C@H](CN(C)CC2CC2)[C@H](C)CN([C@@H](C)CO)C3=O)cc1 | inactive |
| Cc1ccc(S(=O)(=O)N(C)C[C@@H]2Oc3ccc(NC(=O)CCCN(C)C)cc3C(=O)N([C@@H](C)CO)C[C@@H]2C)cc1 | inactive |
| NNC(=O)CCc1ccccc1 | inactive |
| Cc1noc(C)c1NC(=O)N(C)C[C@@H]1OCCCC[C@@H](C)Oc2ccc(NS(=O)(=O)c3ccc(Cl)cc3)cc2C(=O)N([C@H](C)CO)C[C@H]1C | inactive |
| Cc1ccc(S(=O)(=O)Nc2ccc3c(c2)C(=O)N([C@H](C)CO)C[C@@H](C)[C@H](CN(C)C(=O)Nc2ccc(F)cc2)OCCCC[C@@H](C)O3)cc1 | active |
| COC1CC(OC2C(C)=CCC3CC(CC4(CCC(C)C(C5CCCCC5)O4)O3)OC(=O)C3C=C(C)C(=NO)C4OCC(=CC=CC2C)C34O)OC(C)C1O (centres undefined) | active |
| CCNC(=O)c1cc2c(c(-c3cccc(-c4cccc(F)c4)c3)n1)[C@@H](CCO)N([S@](=O)C(C)(C)C)C2 | inactive |
| CCC(=O)Nc1ccc2c(c1)OC[C@H](C)N(C(=O)CN1CCOCC1)C[C@@H](C)[C@H](OC)CN(C)C2=O | inactive |
| C[C@H]1CN([C@@H](C)CO)C(=O)CCCn2nncc2CO[C@H]1CN(C)S(=O)(=O)c1ccc(Cl)cc1 | inactive |
| COc1ccc(NC(=O)N(C)C[C@H]2Oc3ccc(NC(=O)C4CC4)cc3C(=O)N([C@H](C)CO)C[C@H]2C)cc1 | inactive |
| C[C@@H]1CN([C@@H](C)CO)C(=O)Cc2cc(NS(=O)(=O)c3cn(C)cn3)ccc2O[C@H]1CN(C)S(=O)(=O)c1ccc(F)cc1 | inactive |
| CC(C)NC(=O)N1Cc2cc(C(=O)NC3CCCCC3)nc(-c3cccc(-c4cccnc4)c3)c2[C@H]1CCO | active |
| NCC[C@@H]1CC[C@@H](NC(=O)C2CCCCC2)[C@@H](CO)O1 | inactive |
| C[C@@H]1CN([C@@H](C)CO)C(=O)c2cc(NC(=O)NC3CCCCC3)ccc2O[C@@H](C)CCCCO[C@H]1CN(C)C(=O)Nc1ccc2c(c1)OCO2 | active |
| CCCCC[C@H]1C[C@H]1C[C@H]1C[C@H]1CCCCCCCC(=O)O | inactive |
| CN(C)CCOC(=O)COc1ccc(Cl)cc1.Cl | inactive |

| Compound | cytotoxicity call |
| --- | --- |
| CO[C@H]1/C=C\C=C(/C)C(=O)NC2=CC(=O)C(NCCN(C)C)=C(C[C@@H](C)C[C@H](OC)[C@H](O)[C@@H](C)/C=C(\C)[C@@H]1OC(N)=O)C2=O | active |
| CC(C)NC(=O)Nc1ccc2c(c1)C(=O)N([C@@H](C)CO)C[C@@H](C)[C@@H](CN(C)S(C)(=O)=O)OCCCC[C@@H](C)O2 | inactive |
| OC[C@H]1O[C@@H](Nc2ccccn2)[C@@H](O)[C@@H](O)[C@@H]1O | inactive |
| O=C(Nc1ccc(F)cc1)N[C@@H]1C[C@@H]2O[C@H](CO)CC[C@@H]2O[C@@H]1CCc1ccc(-c2ccccc2)cc1 | inactive |
| CC(C)NC(=O)N(C)C[C@H]1Oc2ccc(NC(=O)c3ccncc3)cc2CC(=O)N([C@H](C)CO)C[C@H]1C | inactive |
| C[C@H](O)C#Cc1cnc2c(c1)C(=O)N([C@@H](C)CO)C[C@H](C)[C@H](CN(C)C(=O)CN1CCOCC1)O2 | inactive |
| C[C@@H]1CN([C@@H](C)CO)C(=O)c2cc(NS(=O)(=O)c3ccc(Cl)cc3)ccc2O[C@@H](C)CCCCO[C@H]1CN(C)C(=O)c1ccncc1 | inactive |
| C[C@@H]1CN([C@@H](C)CO)C(=O)Cc2cc(NC(=O)Nc3ccc(C(F)(F)F)cc3)ccc2O[C@H]1CN(C)Cc1ccc(-c2ccccc2)cc1 | active |
| CC(=O)O[C@H]1CC(C)(C)C[C@H]2[C@]13CO[C@@]21CC[C@@H]2[C@@]4(C)CC[C@H](O[C@@H]5O[C@H](C(=O)O)[C@@H](O)[C@H](O[C@@H]6O[C@H](CO)[C@H](O)[C@H](O)[C@H]6O[C@@H]6O[C@@H](C)[C@H](O)[C@@H](O)[C@H]6O)[C@H]5O[C@@H]5O[C@H](CO)[C@@H](O)[C@H](O)[C@H]5O)C(C)(C)[C@@H]4CC[C@@]2(C)[C@]1(C)C[C@H]3O | inactive |
| COC1=C(OC)C(=O)C(CC=C(C)CCC=C(C)CCC=C(C)CCC=C(C)CCC=C(C)CCC=C(C)CCC=C(C)CCC=C(C)CCC=C(C)CCC=C(C)C)=C(C)C1=O | inactive |
| C[C@@H]1CN([C@H](C)CO)C(=O)c2cccc(NS(C)(=O)=O)c2O[C@@H]1CN(C)Cc1ccc(C(=O)O)cc1 | inactive |
| C[C@H]1CN([C@@H](C)CO)C(=O)c2c(c3ccccc3n2C)-c2ccccc2CO[C@H]1CN(C)Cc1ccccc1C(F)(F)F | inactive |
| CC(C)NC(=O)Nc1ccc2c(c1)C(=O)N([C@@H](C)CO)C[C@@H](C)[C@@H](CN(C)S(=O)(=O)c1ccc(F)cc1)O2 | inactive |
| COc1ccc2c3c([nH]c2c1)[C@H](CO)N(C[C@]13CCN(CC1)C(=O)Nc1cccc(c1)F)C(=O)c1ccc(cc1)F | inactive |
| C=C1C[C@@H]2CC[C@@]34C[C@H]5O[C@H]6[C@@H](O3)[C@H]3O[C@H](CC[C@@H]3O[C@H]6[C@H]5O4)CC(=O)C[C@@H]3[C@@H](OC)[C@@H](C[C@H](O)CN)O[C@H]3C[C@H]3O[C@@H](CC[C@@H]1O2)C[C@@H](C)C3=C | active |
| CCCCCN1CC=C[C@@]23O[C@@H]4C=CCOC(=O)[C@@H]4[C@H]2C(=O)N([C@@H](C)CO)[C@@H]3C1=O | inactive |
| Cc1ccc(S(=O)(=O)Nc2ccc3c(c2)C(=O)N([C@H](C)CO)C[C@@H](C)[C@H](CN(C)Cc2ccc(Oc4ccccc4)cc2)O3)cc1 | active |
| C[C@H](CO)N1C[C@H](C)[C@@H](CN(C)S(=O)(=O)c2cn(C)cn2)Oc2ccc(NC(=O)NC3CCCCC3)cc2C1=O | inactive |
| C[C@H](CO)N1C[C@H](C)[C@@H](CN(C)S(=O)(=O)c2cn(C)cn2)Oc2cc(C3=CCCC3)ccc2S1(=O)=O | inactive |
